Experimental data published in PubChem BioAssay AID504500 (NMMLSC, 2011).
Entries with a potency or affinity are not part of this list. Active and inactive are the calls of the source.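 How the source made its calls: active means compounds whose curve fit is tight, with span above 25% and half-effect concentration below 10 µM; inactive means the rest.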

Biological target: Beta-adrenergic receptor kinase 1 (Homo sapiens) (UniProt P25098)
Test: aptamer displacement from bead-bound GRK2 – biochemical, cherry pick 1, bead flow cytometry, dose response (AID 504500)
Details: bead-bound biotinylated GRK2, FAM-aptamer displacement; series mostly up to 33 µM

Beta-adrenergic receptor kinase 1 (Homo sapiens), sequence (P25098 whole entry, looked up): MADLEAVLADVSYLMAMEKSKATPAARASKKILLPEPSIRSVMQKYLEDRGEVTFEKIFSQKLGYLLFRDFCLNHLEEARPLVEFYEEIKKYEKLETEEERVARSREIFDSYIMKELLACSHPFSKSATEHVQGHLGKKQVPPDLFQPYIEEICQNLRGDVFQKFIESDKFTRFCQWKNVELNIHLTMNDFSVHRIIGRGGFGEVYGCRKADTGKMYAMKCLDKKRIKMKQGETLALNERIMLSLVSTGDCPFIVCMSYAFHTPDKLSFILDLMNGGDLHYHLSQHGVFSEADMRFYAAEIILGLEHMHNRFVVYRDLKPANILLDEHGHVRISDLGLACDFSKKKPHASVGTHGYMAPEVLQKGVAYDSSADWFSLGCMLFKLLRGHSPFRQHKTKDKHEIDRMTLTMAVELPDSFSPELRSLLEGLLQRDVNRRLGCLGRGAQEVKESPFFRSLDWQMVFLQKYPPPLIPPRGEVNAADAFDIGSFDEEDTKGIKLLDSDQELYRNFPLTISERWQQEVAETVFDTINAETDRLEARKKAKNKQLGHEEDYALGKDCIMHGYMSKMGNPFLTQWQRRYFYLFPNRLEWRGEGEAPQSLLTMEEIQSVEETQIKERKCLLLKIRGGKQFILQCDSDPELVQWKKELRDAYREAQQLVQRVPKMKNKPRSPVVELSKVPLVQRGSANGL

SMILES	outcome
Cn1ncnc2c(=O)n(C)c(=O)nc1-2	inactive
CC[n+]1c(/C=C/N(C)c2ccccc2)sc2ccc(Cl)cc21	inactive
Cc1nc2c(=O)n(C)c(=O)nc-2n(C)n1	inactive
O=C1NC(=O)N(c2ccc3c(c2)OCO3)C(=O)/C1=C\c1ccc(-c2ccccc2C(=O)O)o1	inactive
